This is a sample that favours compounds with a hit; in the whole collection about 5.7% have one here.
MPTP inh: blocks calcium-induced mitochondrial swelling; isolated mouse mitochondria, Ca2+ swelling absorbance, 30 min; inhibition, % at 10 µM; 360,000 compounds, 1.4% hits;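 active = inhibition of 50% or more, scaled per plate between neutral and stimulator controls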;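 also: 0% = DMSO wells given calcium and 100% = 1 mM EGTA wells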
Myeloid diff 2: myeloid differentiation induction. calls only at 10 µM. ER-HoxA9 myeloid progenitors, lysozyme-GFP differentiation, flow cytometry. AID 624256. 360,000 compounds, 1% hits;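 active = normalized GFP-positive differentiation at or above the plate's own cutoff, the solvent-only control mean plus 3 SD; inconclusive = no clear call, values can overlap the other calls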;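 also: cells exposed to compound for four days before flow analysis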
rCAG binder: binds r(CAG) RNA repeats; r(CAG) RNA repeat, TO-PRO-1 dye displacement fluorescence; inhibition, % at 3 µM; 370,000 compounds, 1.3% hits; AID 651821;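 active = inhibition above the plate cutoff, the mean of all test compounds on that plate plus 3 SD, cut at about 35% in these data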;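 also: 0% = DMSO alone and 100% = 100 µM mitoxantrone as full dye displacement; higher means more dye released from RNA so lower well fluorescence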
FAS TE block: blocks the thioesterase domain of human fatty acid synthase; P49327; recombinant FAS-TE, OMFH fluorogenic substrate, fluorescence endpoint; inhibition, % at 15 µM; 360,000 compounds, 0.67% hits;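 active = compounds whose normalised, plate-corrected inhibition of enzyme fluorescence in the single-dose primary screen is 50% or more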;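 also: 0% = DMSO with enzyme and 100% = substrate without enzyme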
GRIN3A LBD mod: modulators (binders) of human NR3A ligand-binding domain. NR3A LBD differential scanning fluorimetry, Tm shift; 0% = protein alone, 100% = glycine-bound protein. Tm shift relative to glycine control, % at 25 µM. 340,000 compounds, 2.5% hits;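 active = melting temperature shift of at least 10% of the positive control shift, at one fixed dose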
Active calls of the source: *; i = inactive; u = inconclusive; x = no result shown; + = active, no number.

SMILES	MPTP inh	Myeloid diff 2	rCAG binder	FAS TE block	GRIN3A LBD mod
COc1ccc(-n2c(/C=C/c3ccc(O)c(O)c3)nc3ccccc3c2=O)cc1	5	i	18	2	7
CCCCCn1c(=O)c(C(=O)Nc2cc(C)ccn2)c(O)c2ccccc21	6	+	1	20	3
Cc1cccc(OP(=O)(NCc2ccccc2)Oc2cccc(C)c2)c1	4	i	-9	35	17*
COCCN1C(=O)NC(=O)/C(=C\c2ccc(Br)cc2)C1=O	0	i	-2	-5	-2
O=c1c2ccccc2[se]n1-c1ccccc1	-1	i	5	-4	32*
O=C1NCN(c2ccccc2)C12CCN(C(c1cc3ccccc3o1)c1nnnn1Cc1ccccc1)CC2 (stereo not drawn)	4	i	12	43	x
O=C(Nc1ccc(F)cc1)c1c(O)c2c(n(Cc3ccccc3)c1=O)CCCC2	-2	i	1	37	11*
CN1CCN(c2ccc(S(C)(=O)=O)cc2[N+](=O)[O-])CC1	1	i	-2	-9	-3
COc1ccc(-n2nnnc2C(c2cccs2)N2CCC3(CC2)C(=O)NCN3c2ccccc2)cc1 (stereo not drawn)	1	i	6	26	x
O=C1NC(=O)C(CCc2ccncc2)(Cc2cccc(Cl)c2Cl)C(=O)N1c1ccc(Br)cc1 (stereo not drawn)	7	+	9	14	-4
CCCCn1nnnc1C(c1ccccc1)N1CCC2(CC1)C(=O)NCN2c1ccccc1 (stereo not drawn)	-2	i	1	8	x
O=c1c2ccccc2nc(-c2ccccc2)n1-c1ccccc1	1	u	-3	1	1
COC1CC=C2CCN3CCC4=C(CC(=O)OC4)C23C1 (stereo not drawn)	x	x	2	x	x
CCCNC(=O)c1c(N)n(Cc2ccc3c(c2)OCO3)c2nc3ccccc3nc12	0	i	x	2	21*
CC(C)=CCc1c(O)cc2c(c1O)C(=O)CC(c1ccc(O)cc1)O2 (stereo not drawn)	4	i	10	-34	26*
COC(=O)C1(F)C(=O)NC(=O)NC1O (stereo not drawn)	-1	u	0	-3	x
CCOC(=O)[C@]12Cc3ccccc3[C@H]1N(C(C)C)C(=O)c1ccccc12	-2	i	2	13	x
N#CC(C#N)=NNc1ccc(S(N)(=O)=O)cc1	3	i	67*	7	10
COc1ccc(Br)cc1CN1CCN(CCO)CC1	0	i	-2	-5	-1
CC(C)(O)/C=C/C(=O)C(C)(O)C1C(O)CC2(C)C3CC=C4C(C=C(O)C(=O)C4(C)C)C3(C)C(=O)CC12C (stereo not drawn)	1	u	-1	-6	-1
CC1CCC2[C@@H](C)C(=O)OC3O[C@]4(C)CCC1C32OO4 (stereo partly drawn)	-1	+	-2	-2	-1
CC1([N+](=O)[O-])COP(=O)(Nc2ccc(Cl)cc2)OC1 (stereo not drawn)	0	i	0	-2	1
CC(=O)O[C@H]1C[C@@H]2OC3C=C(C)CCC3(C)[C@@]1(C)[C@@]21CO1 (stereo partly drawn)	0	x	0	-8	0
Cc1cc(=O)n(-c2ccccc2)n1-c1ccccc1	10	i	3	-9	1
COC(=O)C1=C(c2ccc(OCc3ccccc3)cc2)C[C@@H]2CC[C@H]1N2C(=O)NCc1ccc2c(c1)OCO2	2	i	5	33	x
SMILES	MPTP inh	Myeloid diff 2	rCAG binder	FAS TE block	GRIN3A LBD mod
O=C(/C=C/c1c[nH]c2ccccc12)c1c(O)n(CCc2ccccc2)c(=O)[nH]c1=O	-8	+	0	-8	-2
CC(N)Cc1c[nH]c2ccc(O)cc12 (stereo not drawn)	3	i	2	-3	-1
C[N+]1=C(/C=C/Nc2ccccc2)C(C)(C)c2ccccc21	3	+	3	-18	-1
O=[N+]([O-])c1ccc(O)c([N+](=O)[O-])c1	0	i	2	1	18*
COC(=O)C1=C(C(=O)OC)SC2(S1)C(C(=O)OC)=C(C(=O)OC)Sc1c2ssc1=O	-3	u	11	-1	25*
Cc1cc(N(CCCl)CCCl)ccc1C=NNC(=O)Cc1cc(=O)oc2cc(O)ccc12	1	+	20	-1	11*
O=C1NC(=O)N(c2ccc(Cl)cc2)C(=O)/C1=C\c1ccc(Sc2nc3ccccc3[nH]2)o1	47	i	49*	-5	-2
